The values below come from PubChem BioAssay AID602244 (Sanford-Burnham Center for Chemical Genomics, 2012).

Out of some 360,000 compounds screened, about 1,300 (0.36%) were called active. Shown is part of a subset that was picked to be rich in actives. Values without a mark were called inactive. No stated cut-off is given here; in the data, active means inhibition above about 34% (passing the limit was not always enough); inactive means the rest.

For the test, the target named is C-X-C chemokine receptor type 6 (Homo sapiens) (UniProt O00574). The test is described as follows: CXCR6 receptor inhibitors, primary screen, cell-based, beta-arrestin, luminescence, CHO-K1 PathHunter, 1536-well (AID 602244).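 Further: antagonist mode with CXCL16 agonist at 10 nM final; 0% = 10 nM CXCL16 with DMSO and 100% = unstimulated wells without agonist.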 The settings on record: at 20 µM, active compounds read high.
Sequence of C-X-C chemokine receptor type 6 (Homo sapiens) (O00574 whole entry, looked up): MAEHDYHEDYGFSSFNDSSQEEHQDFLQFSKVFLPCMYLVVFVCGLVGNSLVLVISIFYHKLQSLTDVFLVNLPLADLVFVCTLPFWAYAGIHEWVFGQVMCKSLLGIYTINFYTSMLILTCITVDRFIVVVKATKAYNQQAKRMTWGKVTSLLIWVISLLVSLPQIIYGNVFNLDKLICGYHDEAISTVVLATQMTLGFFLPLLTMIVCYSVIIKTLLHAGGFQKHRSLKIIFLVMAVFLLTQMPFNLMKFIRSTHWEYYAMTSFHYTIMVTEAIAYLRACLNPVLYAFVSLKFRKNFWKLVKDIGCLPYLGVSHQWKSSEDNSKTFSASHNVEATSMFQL
For the compound `Cc1cccc(C(=O)Nc2ccc(Oc3cnccn3)cc2)c1`, the inhibition is 1.5%. As for `O=C(OC1CCCCC1=O)c1cccc(S(=O)(=O)NCc2ccccc2)c1` (stereo unspecified), the inhibition was 7.3%. In the case of `CC(NC(=O)Cn1cc(C(F)(F)F)cc(Cl)c1=O)c1ccccc1` (stereo unspecified), the inhibition is -4.9%.

`Cc1ccc(NC(=O)CCC(=O)N/N=C/c2ccco2)c(C)c1`: the inhibition is -4%.

On to `CCCC(=O)Nc1ncnc2c1ncn2[C@@H]1O[C@@H]2OP(=O)(O)OC[C@H]2[C@H]1OC(=O)CCC`, for which the inhibition is -1%.

Turning to `OCC1OC(n2cnc3c(N4CCCC4)ncnc32)C(O)C1O` (stereo unspecified), the inhibition is -4.2%. Take `Cc1cc(C(=O)OCC(=O)Nc2ccccc2Cl)c(C)o1`: the inhibition was -6.7%.

`Cc1ccc([C@H]2N[C@]3(CCCN(Cc4ccccc4)C3=O)[C@H]3C(=O)N(Cc4ccccc4)C(=O)[C@@H]23)cc1`: the inhibition was 3.3%. As for `OCCC1CN(Cc2cccc(OC3CCCC3)c2)CCN1Cc1ccsc1` (stereo unspecified), the inhibition is 4.2%. In the case of `Cc1cc(F)ccc1NC(=S)NCCc1ccccc1`, the inhibition was -0.7%. `CCCCNC(=S)N/N=C1\CCCCc2ccccc21`: the inhibition is 37.6% (active). The figure for `Cc1nn(C(C)CC(=O)O)c(C)c1C` (stereo unspecified) is 3.3%; for `NC(=O)c1ccc(N2CCCC2)nc1` it is 1%. The value for `O=C(Nc1ccccc1C(=O)N1CCCCCC1)c1ccccc1Cl` was 10.2%. Take `CC(=O)c1ccc(S(=O)(=O)N(C)CCCC(=O)N(C)Cc2ccccc2F)cc1`: the inhibition is 0.4%. Turning to `CCN(CC)CCn1c(N)c(S(=O)(=O)c2ccccc2)c2nc3ccccc3nc21`, the inhibition was 45.9% (active). The value for `O=C(c1ccncc1)N1CCN(S(=O)(=O)c2cc(C(F)(F)F)cc(C(F)(F)F)c2)CC1` was -2.1%; that for `Cc1ccc(CCNC(=O)C2CCN(S(=O)(=O)N3CCCC3)CC2)cc1` was 0.7%. Turning to `Cc1ccc(N=Cc2c(O)n(-c3nccs3)c(=O)c3ccccc23)c(C)c1`, the inhibition is 4.8%. Regarding `COc1cc(SC#N)ccc1N=Cc1c(C)[nH]n(-c2ccc(C)cc2)c1=O`, the inhibition was -2%. Turning to `Cc1ccc(C(=O)CNc2ccc(F)cc2)cc1`, the inhibition is 46.4% (active). Take `CC(=O)Nc1nc(C)c(Cc2ccccc2)c(=O)[nH]1`: the inhibition is 4.4%.

For `C/C(=N\NC(=O)Cc1ccc(Cl)cc1)c1ccccn1`, the inhibition is 88.7% (active). `CCc1ccccc1N(CC(=O)N1CCN(c2ccccc2F)CC1)S(C)(=O)=O`: the inhibition is 1.2%. For `O=C1c2ccccc2NC(c2ccccc2O)N1NS(=O)(=O)c1ccccc1` (stereo unspecified), the inhibition was -0.7%. As for `Cc1cccc(NC(=O)C2CCN(S(=O)(=O)c3cccc4cccnc34)CC2)c1`, the inhibition is 9.3%. Consider `CC[C@@H]1Cc2cc(O)ccc2C2=C1c1ccc(O)cc1C[C@H]2CC`, for which the inhibition is -3.2%. The value for `CC1CCN(S(=O)(=O)c2ccc3c(ccn3CC(=O)O)c2)CC1` was 7.6%; that for `COc1cccc2sc(N(CCCN(C)C)C(=O)CCS(=O)(=O)c3ccccc3)nc12` was 44.2% (active). As for `S=C(NCCC1=CCCCC1)Nc1ccccc1`, the inhibition was -7%. With `Cc1cc(/C=C2/SC(=O)N(CC(=O)OC(C)C)C2=O)c(C)n1C`, the inhibition is 1.9%. Consider `COc1ccc(C[C@H]2CN3C(=NC[C@H]3C)N2CCNC(=O)CCC2CCCCC2)cc1`, for which the inhibition is 5.3%.

As to `CC(=O)/C(=N\Nc1ccc(Cl)cc1Cl)Sc1cccc2cccnc12`, the inhibition is 46.4% (active).

`CCOC(=O)N1CCC(N2Cc3cccc(C(=O)Nc4ccc(S(=O)(=O)N(CC)CC)cc4)c3C2=O)CC1`: the inhibition was -2.9%. As for `O=C(NNC(=S)NCCCN1CCOCC1)c1ccncc1`, the inhibition was 3.2%. The value for `Cc1cccc(NC(=O)c2nc(S(=O)(=O)Cc3ccccc3)ncc2Cl)c1` was 64.6% (active). Consider `CCCCN(C)CCNC(=O)CSCc1ccc(C)cc1`, for which the inhibition was 2.3%. Turning to `COc1ccc(C(O)c2nc(-c3ccc(OC)nc3)cs2)cc1` (stereo unspecified), the inhibition was -1.3%. As to `Cc1ccc(S(=O)(=O)N2CC[C@H]3[C@@H](C2)C(=O)C[C@@H](c2ccccc2)N3S(=O)(=O)c2ccc(C)cc2)cc1`, the inhibition is -1.4%.

Take `CCN(CC)CCN1C(=O)C2C(C(=O)Nc3ccc(Br)cc3)C3C=CC2(O3)C1C(=O)NC1CCCCC1` (stereo unspecified): the inhibition was 7.8%. For the compound `CC(=O)Oc1ccc(Cn2c(C)c(C(=O)NCc3ccc(C#N)cc3)sc2=O)cc1`, the inhibition was 3.1%. As for `COCCN(C(=S)Nc1cccc(Cl)c1C)C(C)c1ccco1` (stereo unspecified), the inhibition was 3.3%. In the case of `COc1ccccc1OCCNC(=O)c1cc([N+](=O)[O-])cc([N+](=O)[O-])c1`, the inhibition is -9.6%. The figure for `O=C1CC(c2cccc(F)c2)C2=C(CCCC2=O)N1` (stereo unspecified) is -9.4%; for `Cc1cc(C(=O)NCCCc2ccccc2)no1` it is 48.5% (active). As for `CC1CN(c2cc(=O)n(-c3cccc(Br)c3)c(=O)[nH]2)CC(C)O1` (stereo unspecified), the inhibition is -4.7%.

As for `C/C(=N\NC(=S)NCc1ccccc1)C1CCCCC1`, the inhibition was 21.2%. With `O=C1CCCN1C(=O)COc1ccc([N+](=O)[O-])cc1`, the inhibition was -0.7%. The figure for `Cc1cccc(N2C(=O)CC(SC(N)=Nc3ccccc3)C2=O)c1` (stereo unspecified) is 2.2%; for `CSCCC(NS(=O)(=O)c1ccc(C)cc1)C(=O)NCCc1c[nH]c2ccccc12` (stereo unspecified) it is -6%; for `CC(=O)Nc1cc(-c2ccc(N3CCN(C)CC3)cc2)cn2c(-c3ccc(F)cc3)cnc12` it is 89.5% (active). `CC(CC(=O)Nc1ccc(F)cc1F)S(=O)(=O)c1ccc2c(c1)NC(=O)CO2` (stereo unspecified): the inhibition was 6.2%. For the compound `CC(NC(=O)Nc1cccc([N+](=O)[O-])c1)c1ccc2c(c1)OCO2` (stereo unspecified), the inhibition was 7.9%.

`C/C(=N/NC(=O)CCc1ccccc1)c1ccco1`: the inhibition was -3.6%. As to `O=C(CSc1cccc2cccnc12)N/N=C/c1cccnc1`, the inhibition was 48.3% (active). The value for `COc1ccc(NC(=O)C2Cc3c(-c4ccc5c(c4)OCO5)ccnc3O2)cn1` (stereo unspecified) was -3.9%; that for `CSCCC(NC(=O)COc1ccccc1)C(=O)OCc1ccc(Cl)cc1` (stereo unspecified) was 2.7%.

For `CCn1cc(C(=O)N2CC=C(c3ccccc3)CC2)c(=O)c2ccc(C)nc21`, the inhibition is -18.1%.

As for `CC1CN(CC(=O)NC(C)c2ccccc2)CC(C)O1` (stereo unspecified), the inhibition is 4.8%. For `CCN1CCN(c2ccc(S(=O)(=O)N3CCCCC3)cc2NC(=O)c2cccc(NC(C)=O)c2)CC1`, the inhibition is 1.9%. With `COc1ccc(NC(=O)/C(Cl)=C(/Cl)S(=O)Cc2ccc(C)cc2)cn1` (stereo unspecified), the inhibition is 94.9% (active).
